Test results from PubChem BioAssay.
Calls of active or inactive are those of the source. Unless noted, the rule behind the calls is not given here.

Legend:
[1] = HepG2 liver cancer cell viability effects, profiling panel, resazurin fluorescence, 24 h, PK04 Diversity Set (AID 1172); details: higher = more signal
[2] = basal S. cerevisiae growth modulation, no modifier, primary screen, OD600, strain BY4716, 24 h, basal condition (AID 1173); details: OD600, 24 h, higher = more signal, called active from +8 up or from −8 down
[3] = MM1S myeloma cell viability, profiling panel, resazurin fluorescence, basal, 24 h, PK04 Diversity Set (AID 1174); details: higher = more signal, called active from +8 up or from −8 down;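 note: MM1S multiple myeloma cell line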
[4] = target: Dihydroorotate dehydrogenase (quinone), mitochondrial (Plasmodium falciparum (isolate 3D7)) (UniProt Q08210); experiment: PfDHODH enzyme inhibitors, primary screen, biochemical, C-terminal His tag, absorbance 600 nm (AID 1175); details: DCIP absorbance 600 nm, higher = more signal, called active from +8 up or from −8 down;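 note: recombinant parasite enzyme with a five histidine tag at its C terminus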
[5] = P. aeruginosa biofilm formation inhibitors, primary screen, strain PAO1, LB-PBS medium, absorbance 600 nm (AID 1176); details: P. aeruginosa PAO1 growth/biofilm, A600, 12 h; higher = more signal
[6] = S. cerevisiae RM11-1a growth modifiers, primary screen, strain RM11-1a, OD600, basal, 24 h (AID 1177); details: OD600, 24 h, higher = more signal, called active from +8 up or from −8 down;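 note: cultures grown under basal conditions with no added stressor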
[7] = E. coli acrAB mutant growth effects, primary screen, E. coli filamentation inducers, strain DRC39, OD650, 24 h (AID 1178); details: higher = more signal, called active from +8 up or from −8 down;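 note: growth measured as culture turbidity by optical density at 650 nm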
[8] = E. coli acrAB mutant growth effects, primary screen, E. coli filamentation inducers, strain DRC39, OD650, 48 h (AID 1179);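 note: screen aims at cell division blockers that make cells filament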; details: E. coli DRC39 delta-acrAB growth, higher = more signal, called active from +8 up or from −8 down
[9] = RPMI8226 myeloma cell viability, profiling panel, resazurin fluorescence, basal, 24 h, PK04 Diversity Set (AID 1180); details: higher = more signal;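 note: RPMI8826 multiple myeloma cell line at 5000 cells per well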
[10] = target: E3 ubiquitin-protein ligase XIAP (Homo sapiens) (UniProt P98170); experiment: XIAP binders, primary screen, biophysical, small-molecule microarray, fluorescence 635 nm (AID 1181); details: small-molecule microarray binding, higher = more signal;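 note: score merges 667 nm emission and signal to noise over triplicate slides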
[11] = test system: XIP peptide (Xip251-270) binding; experiment: small-molecule binders of XIP peptide, primary screen, biochemical, small-molecule microarray, fluorescence 635/667 nm, 0.1 µg/mL protein (AID 1182); details: fluorescent protein binding, 635 nm, higher = more signal, called active from +8 up or from −8 down
[12] = test system: XIP peptide (Xip251-270); experiment: small-molecule binders of XIP peptide, primary screen, biochemical, small-molecule microarray, fluorescence 635/667 nm, 0.5 µg/mL protein (AID 1183); details: small-molecule microarray binding, fluorescence 635 nm; higher = more signal
[13] = Plasmodium falciparum growth inhibition, primary screen, strain 3D7, DAPI fluorescence, 100 nL (AID 1184);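 note: parasites grown inside human red blood cells in medium with human serum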; details: P. falciparum 3D7 growth, 3 d, higher = more signal
[14] = target: Homeobox protein Hox-A13 (Mus musculus) (UniProt Q62424); experiment: inhibitors of HoxA13-DNA binding, primary screen, biochemical, fluorescence polarization, labeled oligonucleotide (AID 1185); details: 15 min, higher = more signal, called active from +8 up or from −8 down
[15] = inhibitors of hydroxyurea-induced Chk1 phosphorylation, primary screen, imaging, HeLa, phospho-Chk1 antibody, percent positive cells (AID 1186); details: hydroxyurea-induced phospho-Chk1 immunofluorescence imaging, higher = more signal
[16] = inhibitors of hydroxyurea-induced Chk1 phosphorylation, primary screen, imaging, HeLa, phospho-Chk1 nuclear intensity (AID 1187); details: hydroxyurea-induced phospho-Chk1 immunofluorescence imaging, higher = more signal

Dihydroorotate dehydrogenase (quinone), mitochondrial (Plasmodium falciparum (isolate 3D7)), sequence (Q08210 whole entry, looked up): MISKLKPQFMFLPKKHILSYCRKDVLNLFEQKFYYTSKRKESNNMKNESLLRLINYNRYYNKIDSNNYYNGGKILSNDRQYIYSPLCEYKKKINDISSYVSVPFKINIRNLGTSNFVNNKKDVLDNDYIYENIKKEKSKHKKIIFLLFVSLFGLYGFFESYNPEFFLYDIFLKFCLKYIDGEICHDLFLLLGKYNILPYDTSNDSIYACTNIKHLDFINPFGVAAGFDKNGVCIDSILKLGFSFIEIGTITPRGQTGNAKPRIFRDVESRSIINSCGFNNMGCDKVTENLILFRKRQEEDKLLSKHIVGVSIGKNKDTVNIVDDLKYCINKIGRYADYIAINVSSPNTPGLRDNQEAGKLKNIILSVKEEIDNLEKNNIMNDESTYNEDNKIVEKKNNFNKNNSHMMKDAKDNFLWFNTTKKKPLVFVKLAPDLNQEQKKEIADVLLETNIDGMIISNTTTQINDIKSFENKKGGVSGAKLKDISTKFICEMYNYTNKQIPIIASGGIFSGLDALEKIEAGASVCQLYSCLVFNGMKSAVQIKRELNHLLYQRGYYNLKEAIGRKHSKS
Homeobox protein Hox-A13 (Mus musculus), sequence (Q62424 whole entry, looked up): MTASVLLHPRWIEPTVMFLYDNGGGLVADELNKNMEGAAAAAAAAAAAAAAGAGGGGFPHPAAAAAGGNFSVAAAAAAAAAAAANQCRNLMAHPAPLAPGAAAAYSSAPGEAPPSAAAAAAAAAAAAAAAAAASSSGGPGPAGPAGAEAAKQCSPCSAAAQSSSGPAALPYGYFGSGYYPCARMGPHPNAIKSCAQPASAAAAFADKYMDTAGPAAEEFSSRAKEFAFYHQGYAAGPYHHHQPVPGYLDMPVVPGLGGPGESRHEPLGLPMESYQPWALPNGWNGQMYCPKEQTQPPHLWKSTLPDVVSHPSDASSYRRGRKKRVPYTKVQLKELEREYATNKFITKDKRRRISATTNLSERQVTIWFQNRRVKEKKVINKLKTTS
E3 ubiquitin-protein ligase XIAP (Homo sapiens), sequence (P98170 whole entry, looked up): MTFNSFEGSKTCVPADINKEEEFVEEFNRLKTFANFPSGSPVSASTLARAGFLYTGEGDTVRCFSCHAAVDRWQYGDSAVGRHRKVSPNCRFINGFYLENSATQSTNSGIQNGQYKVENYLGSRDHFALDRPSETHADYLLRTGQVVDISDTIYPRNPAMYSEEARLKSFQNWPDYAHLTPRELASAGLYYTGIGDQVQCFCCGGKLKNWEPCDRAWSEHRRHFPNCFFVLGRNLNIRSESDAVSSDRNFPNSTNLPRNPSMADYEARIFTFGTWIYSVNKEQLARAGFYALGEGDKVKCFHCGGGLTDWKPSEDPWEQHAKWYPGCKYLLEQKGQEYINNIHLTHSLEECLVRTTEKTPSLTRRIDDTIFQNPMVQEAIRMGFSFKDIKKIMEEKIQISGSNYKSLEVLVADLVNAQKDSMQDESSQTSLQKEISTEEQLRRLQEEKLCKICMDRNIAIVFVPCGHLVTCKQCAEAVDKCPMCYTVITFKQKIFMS

Structure (SMILES)	z-score [1]	z-score [2]	z-score [3]	composite z-score [4]	z-score [5]	z-score [6]	z-score [7]	z-score [8]	z-score [9]	composite z-score [10]	composite z-score [11]	composite z-score [12]	z-score [13]	z-score [14]	z-score [15]	z-score [16]
CCCN1C(=O)[C@@]2(c3ccc([N+](=O)[O-])cc3)CC(=O)N(CC34CC5CC(CC(C5)C3)C4)[C@@H]2c2ccc(CO)cc21	-0.113	-0.547 (inactive)	-0.148 (inactive)	-4.78 (inactive)	0.186 (inactive)	-0.664 (inactive)	0.2 (inactive)	-0.255 (inactive)	-0.559	0.0666	-0.349 (inactive)	0.483	0.877	-1.71 (inactive)	0.177 (inactive)	-0.16 (inactive)
CN1C(=O)C2C(C3CC3)C=C3CN(Cc4cccc(Cl)c4)[C@@H]([C@@H](O)Cc4ccccc4)C3C2C1=O (some centres undefined)	0.313	-1.83 (inactive)	0.076 (inactive)	-0.0831 (inactive)	0.601 (inactive)	0.248 (inactive)	0.942 (inactive)	0.588 (inactive)	-0.0321	-0.0264	0.163 (inactive)	0.74	-0.185	-4.6 (inactive)	-1.34 (inactive)	-2.37 (inactive)
CCOC(=O)C1=CC[C@@H](c2ccccc2)N(S(=O)(=O)c2ccc(C)cc2)[C@H]1c1ccccc1I	0.76	1.25 (inactive)	-0.0131 (inactive)	-0.158 (inactive)	1.05 (inactive)	-0.217 (inactive)	0.254 (inactive)	0.202 (inactive)	-1.16	-0.123	-0.0622 (inactive)	0.77	-2.07	-1.19 (inactive)	0.0035 (inactive)	-0.763 (inactive)
O=C1C2C=CC(C(O)c3ccc([N+](=O)[O-])cc3)N(Nc3ccccc3F)C2C(=O)N1c1ccccc1 (centres undefined)	-0.54	-1.45 (inactive)	-0.348 (inactive)	0.15 (inactive)	1.19 (inactive)	0.646 (inactive)	-0.892 (inactive)	-0.591 (inactive)	-0.608	0.0049	0.946 (inactive)	0.679	-0.111	-3.41 (inactive)	0.8 (inactive)	-0.314 (inactive)
